Screening results from PubChem.
Many of the other results were omitted from the sample, so hits are more common in it than they were.
ST2 inh: IL1RL1 inhibition; Q01638; AlphaLISA ST2-Fc/biotin-IL-33 interaction, 1 h; inhibition, % for hits at 17 µM; hit rate 2.3% among 78,000; in the data active = inhibition above about 30%
Target sequence (Q01638 whole entry, looked up): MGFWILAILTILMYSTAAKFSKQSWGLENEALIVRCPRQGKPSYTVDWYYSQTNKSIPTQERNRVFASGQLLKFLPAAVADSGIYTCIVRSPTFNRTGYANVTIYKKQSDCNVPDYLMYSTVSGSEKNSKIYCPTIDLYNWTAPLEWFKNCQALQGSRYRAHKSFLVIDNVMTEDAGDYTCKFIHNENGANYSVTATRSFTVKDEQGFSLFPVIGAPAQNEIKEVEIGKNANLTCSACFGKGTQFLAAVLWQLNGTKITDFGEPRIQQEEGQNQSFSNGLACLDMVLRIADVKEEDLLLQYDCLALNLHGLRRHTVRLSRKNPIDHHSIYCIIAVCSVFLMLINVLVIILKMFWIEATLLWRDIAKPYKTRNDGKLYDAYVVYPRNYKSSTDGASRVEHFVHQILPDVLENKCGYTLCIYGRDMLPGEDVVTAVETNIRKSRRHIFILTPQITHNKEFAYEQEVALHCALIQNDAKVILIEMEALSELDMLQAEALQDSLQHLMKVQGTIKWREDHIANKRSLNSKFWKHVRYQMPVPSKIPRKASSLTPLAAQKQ
A number is an active result; i = inactive.

SMILES	ST2 inh
C=CCNc1nc(-c2ccc([N+](=O)[O-])cc2)nc2ccccc12	i
N#CC1=C(N)N2CCSC2=C(C#N)C1c1ccccc1 (centres undefined)	i
Cc1ccc2sc(-c3ccc(NC(=O)c4ccco4)cc3)nc2c1	i
CC(C)Cc1noc(CN(C)CC(=O)Nc2nc3ccccc3[nH]2)n1	i
COc1ccc(-c2c3c(=O)n(C)c(=O)n(C)c3c3cccnn23)cc1	i
CCCCN(C)Cc1ccc([N+](=O)[O-])cc1	i
Cc1noc(C)c1S(=O)(=O)Nc1ccc2c(c1)OCCO2	i
COc1ccc(NC(=O)c2sc3c(Cl)c(OC)ccc3c2Cl)c(OC)c1	i
COc1ccc(S(=O)(=O)N=C2C=C(C(C)C)C(=O)C=C2C)cc1	i
COc1ccccc1/C=C/C1=NC(=C\c2cccc([N+](=O)[O-])c2)/C(=O)O1	i
Cc1csc(=Nc2ccccc2)n1-c1ccccc1	32%
N#Cc1c(NC(=O)c2cc(C3CC3)on2)sc2c1CCCC2	i
CCN1C(=Nc2cccnc2)SCC1(O)c1ccccc1 (centres undefined)	33%
CC1=C(C(=O)Nc2ccccc2C)C(c2ccncc2)n2nc(SCc3ccccc3)nc2N1 (centres undefined)	33%
COc1ccccc1/C=C/C1=NC(=C\C(Cl)=C\c2ccccc2)/C(=O)O1	i
COCc1nc(N(C)Cc2cc(-c3cccnc3)no2)c2cnn(C)c2n1	i
NC(=O)c1cc(S(=O)(=O)N2CCCCC2)ccc1F	i
COC(=O)c1nc2n(n1)C(c1ccc(C)cc1)C(C(=O)OC1CCCCC1)=C(C)N2 (centres undefined)	i
O=C(Nc1ccc(I)cc1)c1ccc(Cl)cc1Cl	i
CCCOc1ccc2oc(=O)c3c(c2c1)CCCN3C(=O)CN(C)C1CCCCC1	i
C=CCc1nc2c(c(=O)n1Cc1ccccc1)C(C)(C)Cc1ccccc1-2	i
Cc1cccc(S(=O)(=O)N2CCSC2c2ccc(Br)cc2)c1 (centres undefined)	i
CN(C)c1oc(-c2ccccc2)nc1S(=O)(=O)c1ccccc1	i
CN(C)c1ccc(/C=C/c2nc3ccccc3c(=O)n2CCCO)cc1	i
Cc1noc(NS(=O)(=O)c2ccc(NC(=O)C3CC3c3ccccc3)cc2)c1C (centres undefined)	i
SMILES	ST2 inh
O=[N+]([O-])c1ccccc1CN1CCN(c2ncccn2)CC1	31.0%
COc1ccc(Cl)cc1NC(=O)c1c(F)c(F)c(F)c(F)c1F	i
CCOC(=O)c1[nH]c2ccccc2c1NC(=O)COc1ccc2ccccc2c1	i
Clc1ccccc1Nc1cccc2nccnc12	39.0%
Cc1ccc(NC(=O)c2ccccc2C)cc1OCc1cc(=O)n2cccc(C)c2n1	33.0%
c1ccc2c(CN3CCCCC3CCn3ccnc3)ccnc2c1 (centres undefined)	i
N#CSC(C#N)Cc1ccccc1 (centres undefined)	33.0%
Cc1ccccc1C1=N/C(=C\c2cccc([N+](=O)[O-])c2)C(=O)O1	i
CNc1ccccc1[N+](=O)[O-]	i
O=C(O)CCCC[C@H]1SC[C@H]2NC(=O)N[C@H]21	96%
CC(C)(C)n1nc2c(c1NC(=O)c1cc(Br)ccc1Cl)CSC2	i
CN(CCc1ccccc1)C1CCCN(C(=O)CSc2ncn[nH]2)C1 (centres undefined)	i
COCC(=O)N1CCCC(Nc2ccccc2)C1 (centres undefined)	i
O=C(NCCSCc1ccco1)c1ccc(CN2CCc3ccccc3C2)cc1	i
CCOC(=O)C1CCN(C(=O)Cn2c3ccccc3c(=O)c3ccccc32)CC1	i
O=C1NN(c2ccccc2)C(=O)/C1=C/c1ccccc1OCc1c(F)cccc1Cl	41%
COc1ccccc1OCCOc1ccc([N+](=O)[O-])cc1/C=C1/C(=O)N(c2ccccc2)N=C1C	i
COc1ccc(/C=C2\SC(=O)N(c3cccc(C)c3)C2=O)cc1	i
CC1CCCC(NC(=O)C2CCCN(S(C)(=O)=O)C2)C1C (centres undefined)	i
Cc1nc2ccccc2c2c1C(=O)N(c1cccnc1Cl)C2=O	i
Cn1c(=O)c2nc(-c3ccccc3)oc2c2ccccc21	i
Oc1ccc(/C=C/c2ccc(/C=C/c3ccc(O)cc3)c(Br)c2)cc1	i
Cn1c(/C=C/c2ccc([N+](=O)[O-])o2)nc2ccc(I)cc2c1=O	i
CC(=O)N[C@@H]1C=C(C(=O)N[C@@H](CCS(C)(=O)=O)C(N)=O)C[C@@H](O)[C@@H]1O	i
COCCCNc1nc2c(c(=O)n(C)c(=O)n2C)n1Cc1ccccc1F	i
SMILES	ST2 inh
Cc1nn(S(=O)(=O)c2ccc(Cl)cc2)c(C)c1Sc1ccccc1	i
Cc1cccn2c(CC(=O)NC(Cn3ccnc3)C(C)C)cnc12 (centres undefined)	i
CS(=O)(=O)N1CCC(Oc2ccc(C(=O)N3CCCCO3)cc2Cl)CC1	i
CCn1nc(-c2ccccn2)nc2c(=O)n(C)c(=O)nc1-2	i
Nc1ccc(-c2ccc3ccccc3n2)cc1	i
CCN(CC)C(=NS(=O)(=O)c1cc(C)ccc1C)c1ccccc1	i
O=C1c2c(O)ccc(O)c2C(=O)c2c(NCCNCCO)ccc(NCCNCCO)c21	82%
CN1C[C@@H](NC(=O)CC(C)(C)CC(=O)O)C[C@H]1c1nc(-c2ccc(F)cc2)no1	30%
CCn1c2ccccc2c2cc(CN3CCCN(C)CC3)ccc21	i
O=C(CN1CCCCCC1)N1CCCc2c1c(=O)oc1ccc(O)cc21	i
COc1cccc(OCCOc2ccc(/C=C3/C(=O)N(c4ccccc4)N=C3C)cc2OC)c1	43.0%
Cn1cc(C(=O)Nc2ccc3c(c2)CCC3)c2ccccc2c1=O	i
Cc1ccc([C@@H]2Nc3ccc(C(=O)O)cc3[C@@H]3C=CC[C@@H]32)cc1	34.0%
CC(NS(=O)(=O)NCc1ccccc1)c1nc2c(s1)CCCC2 (centres undefined)	i
CNCC1OCCc2ccccc21 (centres undefined)	i
Cc1nnc(SCC(=O)N2CCCC(C(=O)c3ccc4c5c(cccc35)CC4)C2)o1 (centres undefined)	i
Cc1ccc(Cl)cc1N1C(=O)c2c(C)nc3ccccc3c2C1=O	31%
Cc1ccc(C(=O)/C=C/C=C/C=C/N(C)C)o1	39%
CCc1noc(CN(CC)C(=O)C(C)n2cnc3ccccc32)n1 (centres undefined)	i
COc1ccc(S(=O)(=O)NC[C@H]2O[C@@H](CO)[C@@H](O)[C@H]2N2CCN(c3ccccc3OC)CC2)cc1	i
N#Cc1c(NC(=O)COc2ccccc2Br)sc2c1CCC2	i
CN(C)c1ccc(C(=O)NC2CCCN(Cc3ccc(Cl)cc3)C2)cc1 (centres undefined)	i
CC(=O)NC[C@H]1O[C@@H](CO)[C@@H](O)[C@H]1N1CCN(c2ccccc2)CC1	37%
Cc1ccc(Nc2cc(C)nc(N3CCN(S(=O)(=O)c4ccc(C)cc4)CC3)n2)cc1	i
CC(C)c1nnc(NC(=O)c2ccc(Br)cc2)s1	i
CC(=O)Nc1ccccc1-c1ccc(C)o1	i
COc1cc(CN2CCN(c3ccc([N+](=O)[O-])cc3)CC2)ccc1O	i
Cc1cccc2oc(-c3cccc(N=Cc4ccc(O)cc4O)c3)nc12	i
CC(=O)N(C1=C(N(C)C)C(=O)c2ccccc2C1=O)c1cccc(Cl)c1	31%
O=S(=O)(c1ccc(-c2ccccc2)cc1)N1CCSC1c1ccccc1 (centres undefined)	i
